The text below walks through data of the OligoGym collection.
Also: reference of the scale not given here.

In the first experiment the target is SLC28A2. Description: pooled miR-30 sensor sort-seq; sequence = guide strand. The following applies: shRNA.
Turning to TCTTCTTGAACAATCTGGCGTG, the sensor-assay potency score (higher = more potent) was -0.29.
On the same count and under the same terms, for TTGTTGTAGAATCCACAGCAGT the value was -1.13.
Sequence TTGAACAATCTGGCGTGTGTTT came in with a sensor-assay potency score (higher = more potent) of -0.953.
Same read-out and setting: with ATCTTCTTGAACAATCTGGCGT the figure was -0.838.
For ATAGTGATTTGTAAAAACCAGG, the sensor-assay potency score (higher = more potent) is -0.831.
The sequence TTCCAGGACATTCCTCTCCTTC came in with a sensor-assay potency score (higher = more potent) of -1.16.
For the sequence TTGGACAGTCTGTCCACTCTAC, the sensor-assay potency score (higher = more potent) is 0.142.
The sequence TTGGGAAGGAGACACAGTCAGC displayed a sensor-assay potency score (higher = more potent) of -1.18.

Another experiment addresses SLC29A1. Described as above. The following applies: shRNA.
In turn, AAGACCACAGTCAGGTAGCGGC registered a sensor-assay potency score (higher = more potent) of -0.976.
The sequence ATATTGAAAGTCAAGAAACAGG returned a sensor-assay potency score (higher = more potent) of -1.17.
In turn, TTTCTGATAGCTCCGAGCCACT had a sensor-assay potency score (higher = more potent) of -1.47.
TTGCTAATGAGGTCCAACTTGG had a sensor-assay potency score (higher = more potent) of -1.11.
The same measure, in the same setting: with AATGTTGCACAGCAGCAGCAGT the figure was -1.2; with TGAATTAATGAGCACGATCTTG, -0.995.
TTTGCTAATGAGGTCCAACTTG showed a sensor-assay potency score (higher = more potent) of -0.866.
ATGATAACAGCACAGGCTGTGA displayed a sensor-assay potency score (higher = more potent) of -1.06.
Regarding TCGAAGACCACAGTCAGGTAGC, the sensor-assay potency score (higher = more potent) was -0.552.
For TTGTGAAATACTGAGTGGCCGT, the sensor-assay potency score (higher = more potent) is -0.907.
In the case of TCAAGAAACAGGACACAGGAAT, the sensor-assay potency score (higher = more potent) is -0.724.
The sequence TTGAAGATGGCACTGAGAGAGT displayed a sensor-assay potency score (higher = more potent) of -0.713.
In turn, ATGAAGAAGATGAACCAGGCAT gave a sensor-assay potency score (higher = more potent) of 0.328.
TTCAAGCTTGAGCTGCTGGTAG showed a sensor-assay potency score (higher = more potent) of 0.0487.
The sequence TAGGGTCATGACATTGTTGAAG yielded a sensor-assay potency score (higher = more potent) of -0.605.
TTGAGCTGCTGGTAGTAGCGGT gave a sensor-assay potency score (higher = more potent) of 0.0578.
The sequence TTGCACAGCAGCAGCAGTGGCA returned a sensor-assay potency score (higher = more potent) of -0.846.
On the same count and under the same terms, for TAACGTTCCCAGGTGCTGCTGC the value was 0.232; for TGAAACTCCAGATTCCTCTTTG, -0.131.
On to AAATGATAACAGCACAGGCTGT, for which the sensor-assay potency score (higher = more potent) was -0.935.
TCCTTTGCTAATGAGGTCCAAC registered a sensor-assay potency score (higher = more potent) of -1.65.
Consider TTGACCTCAACAGTCACGGCTG, for which the sensor-assay potency score (higher = more potent) was found to be 0.158.
The same measure, in the same setting: with TTTGTATCTGTCCTGAGGCTGG the figure was -0.764.

The target in a further experiment is SLC29A3. Described as above. The following applies: shRNA.
Regarding TATGACTGGAATATCTGCCTTG, the sensor-assay potency score (higher = more potent) came to 0.374.
TTGAACTGTGCTGAAAGTCGTC gave a sensor-assay potency score (higher = more potent) of 0.651.
Regarding TTGACATGTTGTAAACAGGAAC, the sensor-assay potency score (higher = more potent) is -1.02.
Take TTTGCTTGCATCTCGCTGTCAG: the sensor-assay potency score (higher = more potent) came out at 0.244.
Sequence TTGAACATCCAGTACTCCTTGG had a sensor-assay potency score (higher = more potent) of -0.255.
For the sequence TTGCGGAGTTTGAACATCCAGT, the sensor-assay potency score (higher = more potent) was -0.979.
Still for that read-out and setting: for TTACAGAGCACGAAGAGGGGGA the value was 0.172; for TTTGAACATCCAGTACTCCTTG, 0.313.
TTGCTTGCATCTCGCTGTCAGC had a sensor-assay potency score (higher = more potent) of -1.44.
